Residual activity data for eight molecules are collected here from ChEMBL document CHEMBL2218924, “A broad activity screen in support of a chemogenomic map for kinase signalling research and drug discovery” (Biochem J, 2013).

Experiment [1] concerns the target T1, Dual specificity mitogen-activated protein kinase kinase 6 (Homo sapiens) (UniProt P52564).
T1 sequence (whole entry): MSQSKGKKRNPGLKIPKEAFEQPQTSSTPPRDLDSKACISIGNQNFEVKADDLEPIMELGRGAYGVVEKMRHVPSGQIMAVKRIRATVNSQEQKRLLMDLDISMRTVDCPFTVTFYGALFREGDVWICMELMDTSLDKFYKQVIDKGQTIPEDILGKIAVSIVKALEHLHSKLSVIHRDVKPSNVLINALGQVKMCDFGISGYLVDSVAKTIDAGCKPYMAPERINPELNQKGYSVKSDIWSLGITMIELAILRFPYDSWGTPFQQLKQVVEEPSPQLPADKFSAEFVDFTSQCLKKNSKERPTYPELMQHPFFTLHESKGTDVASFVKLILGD
The note with it: at 1 µM.

The target of experiment [2] is T1, Dual specificity mitogen-activated protein kinase kinase 6 (Homo sapiens). Conditions: at 10 µM.
Experiment [3] deals with T2, Dual specificity mitogen-activated protein kinase kinase 7 (Homo sapiens) (UniProt O14733).
T2 sequence (whole entry): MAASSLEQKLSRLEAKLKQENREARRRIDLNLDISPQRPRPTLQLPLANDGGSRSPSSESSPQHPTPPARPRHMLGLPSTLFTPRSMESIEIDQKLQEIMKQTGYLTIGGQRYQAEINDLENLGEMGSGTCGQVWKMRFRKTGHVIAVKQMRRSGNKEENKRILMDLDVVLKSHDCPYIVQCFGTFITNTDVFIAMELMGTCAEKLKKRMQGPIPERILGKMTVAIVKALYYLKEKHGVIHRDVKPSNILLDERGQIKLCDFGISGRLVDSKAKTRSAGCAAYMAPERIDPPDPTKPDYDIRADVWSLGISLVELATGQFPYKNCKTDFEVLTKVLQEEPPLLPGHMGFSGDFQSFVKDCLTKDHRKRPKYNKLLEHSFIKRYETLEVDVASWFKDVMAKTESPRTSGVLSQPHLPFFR
The note with it: at 1 µM.

Experiment [4] has as its target T2, Dual specificity mitogen-activated protein kinase kinase 7 (Homo sapiens). The note with it: at 10 µM.
Experiment [5] addresses Myosin light chain kinase, smooth muscle (Homo sapiens) (UniProt Q15746). The note with it: at 1 µM.
For experiment [6] the target is unchanged. Conditions: at 10 µM.
Experiment [7] concerns the target Mitogen-activated protein kinase kinase kinase 9 (Homo sapiens) (UniProt P80192). Conditions: at 1 µM.
For experiment [8] the target is unchanged. Conditions: at 10 µM.
Experiment [9] deals with Serine/threonine-protein kinase MRCK alpha (Homo sapiens) (UniProt Q5VT25). Conditions: at 1 µM.
Sequence of Serine/threonine-protein kinase MRCK alpha (Homo sapiens) (Q5VT25 whole entry): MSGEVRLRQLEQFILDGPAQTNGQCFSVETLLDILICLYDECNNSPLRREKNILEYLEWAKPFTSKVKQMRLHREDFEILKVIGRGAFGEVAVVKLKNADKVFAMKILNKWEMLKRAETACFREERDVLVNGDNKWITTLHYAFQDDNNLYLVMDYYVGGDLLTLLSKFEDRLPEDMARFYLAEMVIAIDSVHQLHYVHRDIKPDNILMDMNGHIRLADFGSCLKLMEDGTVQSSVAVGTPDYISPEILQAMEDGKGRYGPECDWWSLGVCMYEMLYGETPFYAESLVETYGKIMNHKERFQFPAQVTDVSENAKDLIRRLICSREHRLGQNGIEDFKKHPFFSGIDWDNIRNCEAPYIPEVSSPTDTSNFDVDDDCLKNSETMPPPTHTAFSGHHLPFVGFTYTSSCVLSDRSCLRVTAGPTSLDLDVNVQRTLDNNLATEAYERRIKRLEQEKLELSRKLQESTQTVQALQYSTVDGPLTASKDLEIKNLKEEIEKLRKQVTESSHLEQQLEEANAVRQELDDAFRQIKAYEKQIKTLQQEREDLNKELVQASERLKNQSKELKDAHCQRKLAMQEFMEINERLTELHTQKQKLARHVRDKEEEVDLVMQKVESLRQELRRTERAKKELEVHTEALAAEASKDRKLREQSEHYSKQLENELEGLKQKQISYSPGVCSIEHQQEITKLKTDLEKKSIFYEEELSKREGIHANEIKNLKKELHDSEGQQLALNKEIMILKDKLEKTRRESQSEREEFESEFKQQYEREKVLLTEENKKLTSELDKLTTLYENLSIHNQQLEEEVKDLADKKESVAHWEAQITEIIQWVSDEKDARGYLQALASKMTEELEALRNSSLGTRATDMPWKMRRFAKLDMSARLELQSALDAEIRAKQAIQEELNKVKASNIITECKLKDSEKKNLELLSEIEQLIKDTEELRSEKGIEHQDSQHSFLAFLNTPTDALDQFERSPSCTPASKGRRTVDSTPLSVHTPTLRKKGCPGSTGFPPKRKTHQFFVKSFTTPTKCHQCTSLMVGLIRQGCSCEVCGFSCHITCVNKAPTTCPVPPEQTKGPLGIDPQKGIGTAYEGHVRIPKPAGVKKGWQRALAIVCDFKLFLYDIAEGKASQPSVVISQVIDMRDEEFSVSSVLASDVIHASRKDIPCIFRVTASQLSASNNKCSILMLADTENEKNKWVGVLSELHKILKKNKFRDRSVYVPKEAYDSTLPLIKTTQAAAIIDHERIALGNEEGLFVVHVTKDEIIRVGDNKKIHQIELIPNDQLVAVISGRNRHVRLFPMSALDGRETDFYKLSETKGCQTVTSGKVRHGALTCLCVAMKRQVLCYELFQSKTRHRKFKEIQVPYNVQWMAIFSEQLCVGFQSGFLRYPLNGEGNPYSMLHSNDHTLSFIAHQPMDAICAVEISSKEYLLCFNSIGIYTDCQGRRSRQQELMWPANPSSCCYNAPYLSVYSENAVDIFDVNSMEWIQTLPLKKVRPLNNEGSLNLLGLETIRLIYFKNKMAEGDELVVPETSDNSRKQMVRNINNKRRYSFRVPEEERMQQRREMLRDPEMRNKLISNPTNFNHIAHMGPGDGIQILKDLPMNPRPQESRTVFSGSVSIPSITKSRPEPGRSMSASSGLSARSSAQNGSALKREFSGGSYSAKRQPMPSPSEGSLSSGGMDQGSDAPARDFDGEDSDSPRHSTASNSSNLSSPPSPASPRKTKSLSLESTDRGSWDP
Experiment [10] has the same target. Conditions: at 10 µM.
The target in experiment [11] is Serine/threonine-protein kinase MRCK beta (Homo sapiens) (UniProt Q9Y5S2). The note with it: at 1 µM.
Sequence of Serine/threonine-protein kinase MRCK beta (Homo sapiens) (Q9Y5S2 whole entry): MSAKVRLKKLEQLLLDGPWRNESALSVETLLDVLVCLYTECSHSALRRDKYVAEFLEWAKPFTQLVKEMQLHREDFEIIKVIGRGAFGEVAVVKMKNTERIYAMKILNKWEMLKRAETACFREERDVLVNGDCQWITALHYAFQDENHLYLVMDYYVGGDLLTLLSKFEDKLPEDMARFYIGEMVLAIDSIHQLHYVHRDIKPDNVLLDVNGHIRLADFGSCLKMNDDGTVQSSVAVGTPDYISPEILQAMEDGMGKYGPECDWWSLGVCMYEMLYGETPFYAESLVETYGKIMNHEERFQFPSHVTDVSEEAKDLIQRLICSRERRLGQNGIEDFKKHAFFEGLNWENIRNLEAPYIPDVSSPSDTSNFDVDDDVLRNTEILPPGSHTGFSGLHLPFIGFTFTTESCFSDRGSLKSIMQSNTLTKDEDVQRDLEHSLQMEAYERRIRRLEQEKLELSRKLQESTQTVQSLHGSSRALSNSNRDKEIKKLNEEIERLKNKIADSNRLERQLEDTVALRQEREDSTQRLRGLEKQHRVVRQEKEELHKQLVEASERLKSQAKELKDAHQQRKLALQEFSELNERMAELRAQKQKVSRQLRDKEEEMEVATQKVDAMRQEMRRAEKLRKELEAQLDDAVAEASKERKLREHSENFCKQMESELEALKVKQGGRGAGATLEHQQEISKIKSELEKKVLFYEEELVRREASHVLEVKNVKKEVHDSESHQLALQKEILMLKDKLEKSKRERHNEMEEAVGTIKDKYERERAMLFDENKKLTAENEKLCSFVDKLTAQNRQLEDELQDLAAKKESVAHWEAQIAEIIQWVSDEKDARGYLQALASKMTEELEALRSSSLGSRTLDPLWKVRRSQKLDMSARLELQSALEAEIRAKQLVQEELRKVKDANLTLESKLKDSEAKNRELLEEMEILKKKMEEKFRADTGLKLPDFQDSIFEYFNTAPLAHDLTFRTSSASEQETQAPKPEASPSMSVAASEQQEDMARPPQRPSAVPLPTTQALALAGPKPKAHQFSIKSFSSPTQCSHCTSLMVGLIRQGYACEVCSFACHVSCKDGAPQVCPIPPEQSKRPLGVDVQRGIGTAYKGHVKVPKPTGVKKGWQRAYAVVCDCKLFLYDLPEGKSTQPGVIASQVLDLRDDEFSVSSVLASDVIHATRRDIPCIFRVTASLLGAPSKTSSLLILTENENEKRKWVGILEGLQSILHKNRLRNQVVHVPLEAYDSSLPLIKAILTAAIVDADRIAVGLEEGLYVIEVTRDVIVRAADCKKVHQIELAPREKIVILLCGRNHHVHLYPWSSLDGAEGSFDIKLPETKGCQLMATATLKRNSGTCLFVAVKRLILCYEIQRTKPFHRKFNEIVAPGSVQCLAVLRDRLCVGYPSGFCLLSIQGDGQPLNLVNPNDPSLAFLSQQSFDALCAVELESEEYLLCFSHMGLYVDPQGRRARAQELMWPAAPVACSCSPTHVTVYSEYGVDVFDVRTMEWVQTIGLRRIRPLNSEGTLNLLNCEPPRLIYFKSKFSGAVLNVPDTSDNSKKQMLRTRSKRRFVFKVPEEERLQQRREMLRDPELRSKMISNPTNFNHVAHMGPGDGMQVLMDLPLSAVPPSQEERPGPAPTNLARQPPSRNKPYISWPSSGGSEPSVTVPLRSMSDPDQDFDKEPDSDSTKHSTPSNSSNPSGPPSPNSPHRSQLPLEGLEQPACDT
The target is the same in experiment [12]. The note with it: at 10 µM.
For experiment [13], the target named is Ribosomal protein S6 kinase alpha-5 (Homo sapiens) (UniProt O75582). Conditions: at 1 µM.
Sequence of Ribosomal protein S6 kinase alpha-5 (Homo sapiens) (O75582 whole entry, looked up): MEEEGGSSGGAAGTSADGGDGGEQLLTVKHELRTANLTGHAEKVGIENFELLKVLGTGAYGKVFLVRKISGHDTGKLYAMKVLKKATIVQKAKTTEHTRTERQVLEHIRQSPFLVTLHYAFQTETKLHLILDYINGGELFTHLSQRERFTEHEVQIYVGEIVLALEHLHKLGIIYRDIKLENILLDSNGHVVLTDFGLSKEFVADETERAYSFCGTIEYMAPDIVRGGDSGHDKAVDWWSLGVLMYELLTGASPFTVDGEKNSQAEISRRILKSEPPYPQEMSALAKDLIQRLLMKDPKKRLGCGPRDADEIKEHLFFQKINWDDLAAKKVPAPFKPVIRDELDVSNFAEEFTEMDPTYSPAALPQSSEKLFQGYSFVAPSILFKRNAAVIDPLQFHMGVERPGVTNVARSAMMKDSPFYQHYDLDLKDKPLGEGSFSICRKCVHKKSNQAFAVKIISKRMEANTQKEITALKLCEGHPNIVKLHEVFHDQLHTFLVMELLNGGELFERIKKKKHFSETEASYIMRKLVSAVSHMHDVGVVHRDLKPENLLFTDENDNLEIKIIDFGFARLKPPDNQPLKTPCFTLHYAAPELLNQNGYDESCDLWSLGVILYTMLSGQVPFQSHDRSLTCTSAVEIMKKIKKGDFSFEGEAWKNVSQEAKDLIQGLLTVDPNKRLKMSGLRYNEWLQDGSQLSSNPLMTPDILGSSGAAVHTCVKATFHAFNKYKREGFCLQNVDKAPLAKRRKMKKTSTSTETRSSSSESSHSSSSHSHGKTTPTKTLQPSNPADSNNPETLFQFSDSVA
For experiment [14] the target is unchanged. The note with it: at 10 µM.
The target in experiment [15] is Ribosomal protein S6 kinase alpha-4 (Homo sapiens) (UniProt O75676). The note with it: at 1 µM.
The target is the same in experiment [16]. Conditions: at 10 µM.
Experiment [17] has as its target SRSF protein kinase 3 (Homo sapiens) (UniProt Q9UPE1). The note with it: at 1 µM.
Experiment [18] has the same target. The note with it: at 10 µM.
For experiment [19], the target named is T3, Serine/threonine-protein kinase 4 (Homo sapiens) (UniProt Q13043).
T3 sequence (whole entry): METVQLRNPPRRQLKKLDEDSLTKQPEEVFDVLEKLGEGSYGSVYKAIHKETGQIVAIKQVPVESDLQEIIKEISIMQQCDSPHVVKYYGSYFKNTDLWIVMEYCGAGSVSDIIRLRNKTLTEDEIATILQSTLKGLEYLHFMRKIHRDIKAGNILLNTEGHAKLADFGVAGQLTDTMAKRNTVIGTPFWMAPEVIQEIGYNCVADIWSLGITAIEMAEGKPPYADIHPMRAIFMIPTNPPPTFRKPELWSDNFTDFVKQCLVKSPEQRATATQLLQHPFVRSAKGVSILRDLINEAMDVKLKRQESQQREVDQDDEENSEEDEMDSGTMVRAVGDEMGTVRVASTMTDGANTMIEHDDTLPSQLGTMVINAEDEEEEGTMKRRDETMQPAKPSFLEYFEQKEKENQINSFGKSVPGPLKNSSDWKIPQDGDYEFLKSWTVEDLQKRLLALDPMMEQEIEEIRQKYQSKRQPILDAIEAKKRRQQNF
Conditions: at 1 µM.

Experiment [20] has as its target T3, Serine/threonine-protein kinase 4 (Homo sapiens). Conditions: at 10 µM.

Sequence of SRSF protein kinase 3 (Homo sapiens) (Q9UPE1 whole entry): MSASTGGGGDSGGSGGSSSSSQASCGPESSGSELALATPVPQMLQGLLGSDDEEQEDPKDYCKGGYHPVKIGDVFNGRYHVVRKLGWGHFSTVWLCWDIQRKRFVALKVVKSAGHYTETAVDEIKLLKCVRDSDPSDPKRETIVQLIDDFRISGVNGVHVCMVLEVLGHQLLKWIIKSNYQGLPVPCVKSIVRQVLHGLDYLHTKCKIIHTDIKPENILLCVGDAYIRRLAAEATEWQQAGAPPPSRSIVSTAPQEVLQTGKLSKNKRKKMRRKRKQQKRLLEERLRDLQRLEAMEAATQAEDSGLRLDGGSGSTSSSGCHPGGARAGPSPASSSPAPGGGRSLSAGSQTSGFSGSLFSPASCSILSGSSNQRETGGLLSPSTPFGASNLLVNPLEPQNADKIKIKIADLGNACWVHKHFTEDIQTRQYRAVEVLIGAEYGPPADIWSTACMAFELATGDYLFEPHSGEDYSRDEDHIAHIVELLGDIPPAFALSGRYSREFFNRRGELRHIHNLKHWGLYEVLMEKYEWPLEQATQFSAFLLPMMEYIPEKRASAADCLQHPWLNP

With `NC(=O)c1ccc2[nH]c(-c3ccc(Oc4ccc(Cl)cc4)cc3)nc2c1`, the residual activity in experiment [1] amounted to 91%; in [2] it was 94%; in [3], 94%; in experiment [4], 103%; in [5] it was 93%; in experiment [6] it was 96%. Moreover, the residual activity in [7] turned out to be 89%; in experiment [8] it was 34%; in [9], 113%; in experiment [10], 127%; in experiment [11] it was 94%; in [12] it was 106%. The residual activity was determined as 115% in [13]; 139% in experiment [14]; 94% in [15]; 102% in [16]; 98% in experiment [17]; 72% in [18]. Further, the residual activity in experiment [19] was 97%; in experiment [20] it was 87%.

Turning to `Nc1ccc2ncnc(NCCc3ccc(Oc4ccccc4)cc3)c2c1`, the residual activity worked out at 90% in experiment [1]; 82% in experiment [2]; 73% in [3]; 96% in [4]; 104% in experiment [5]; 64% in [6]. Moreover, the residual activity in experiment [8] stood at 80%; in experiment [9], 131%; in [10], 124%; in experiment [11] it was 103%; in [12], 107%; in experiment [13] it was 109%. The residual activity in experiment [14] stood at 111%; in experiment [15], 92%; in [16], 72%; in experiment [17], 111%; in [18], 86%; in [19], 89%. In experiment [20], the residual activity is 102%.

As to `COc1cc2ncnc(Nc3ccc(NC(=O)c4ccccc4)cc3)c2cc1OC`, the residual activity in [2] came to 97%; in experiment [3] it was 92%; in experiment [4] it was 74%; in experiment [5], 77%; in experiment [6], 96%; in experiment [7], 72%. Moreover, the residual activity in [8] was 22%; in [9], 105%; in [12], 90%; in experiment [14] it was 95%; in experiment [15], 106%; in experiment [16] it was 101%. The figures for the residual activity in [18] and in [20] were 99% and 98%, respectively.

Regarding `O=C1Nc2cc(Br)ccc2/C1=C1/Nc2ccccc2/C1=N\O`, the residual activity in experiment [1] was 87%; in [2], 65%; in [3], 80%; in experiment [4], 93%; in experiment [5], 25%; in [6], 32%. Further, the residual activity in [7] amounted to 21%; in [8], 10%; in experiment [9], 141%; in [10], 103%; in experiment [11] it was 83%; in experiment [12], 87%. Further, the residual activity came out at 72% in [13]; 78% in [14]; 60% in experiment [15]; 55% in experiment [16]; 93% in [17]; 102% in [18]. Further, the residual activity in experiment [19] is 8%; in experiment [20] it was -1%.

`O=C(O)c1ccc2c3c1cccc3c(=O)n1c3ccccc3nc21`: the residual activity turned out to be 92% in experiment [1]; 64% in [2]; 87% in [3]; 46% in experiment [4]; 88% in experiment [5]; 35% in experiment [6]. Besides, the residual activity turned out to be 33% in [7]; 5% in experiment [8]; 107% in [9]; 115% in experiment [10]; 93% in [11]; 93% in [12]. The residual activity came to 98% in experiment [13]; 93% in experiment [14]; 95% in experiment [15]; 84% in experiment [16]; 97% in experiment [17]; 48% in experiment [18]. Also, the residual activity in experiment [19] was 83%; in [20], 72%.

Regarding `c1ccc(-c2n[nH]cc2-c2ccnc3ccccc23)nc1`, the residual activity in experiment [1] was determined as 75%; in [2] it was 48%; in [4] it was 87%; in experiment [5] it was 77%; in [6], 97%; in experiment [7], 100%. For the same molecule, the residual activity came out at 103% in experiment [8]; 102% in [9]; 100% in [10]; 96% in experiment [11]; 87% in [12]; 89% in [15]. For the same molecule, the residual activity turned out to be 108% in [16], 109% in [17] and 94% in experiment [18].

As for `COc1cc2ncnc(N3CCN(C(=O)Nc4ccc(Oc5ccccc5)cc4)CC3)c2cc1OC`, the residual activity in experiment [1] turned out to be 87%; in [2], 81%; in [3], 144%; in experiment [4] it was 111%; in experiment [5] it was 77%; in [6] it was 97%. The residual activity in [7] is 87%; in [8] it was 91%; in experiment [11], 83%; in experiment [12], 87%; in [13], 113%; in [14], 104%. Besides, the residual activity in experiment [15] is 93%; in [16] it was 123%; in experiment [17], 109%; in experiment [18] it was 79%; in [19], 85%; in experiment [20] it was 88%.

In the case of `O=C1Nc2ccccc2/C1=C1/Nc2ccccc2/C1=N\OCCC(O)CO` (centres undefined), the residual activity amounted to 51% in [1]; 7% in experiment [2]; 54% in experiment [3]; 5% in experiment [4]; 26% in [5]; 20% in [6]. The residual activity was 2% in experiment [7]; 2% in experiment [8]; 111% in experiment [9]; 107% in experiment [10]; 47% in experiment [13]; 10% in experiment [14]. In addition, the residual activity in [15] was 15%; in experiment [16] it was 2%; in [17], 62%; in experiment [18], 42%; in experiment [19], 4%; in [20], -3%.
